Measured values as given in PubChem BioAssay AID1851 (National Center for Advancing Translational Sciences (NCATS), 2009).
Screen size: about 16,000 compounds; about 5,100 (32%) were called active. Another 25% or so got no clear call; they are omitted. The call rests on the fitted dose curve; in most records, active means well fitted curve in the direction sought with a large enough effect; inconclusive means small, poorly fitted or top-dose-only effect, or effect the other way; inactive means no such curve, though single readings can be large or run the other way. Some of the results follow.

target: Cytochrome P450 3A4 (Homo sapiens) (UniProt P08684); assay: Cytochrome panel assay with activity outcomes; conditions: recombinant CYP, pro-luciferin dealkylation, luminescence, p450-cyp3a4; series mostly up to 57.1 µM; activity, negative = inhibition: at the top concentration
On the % scale 0 is the no-effect control and ±100 the full control effect.

Cytochrome P450 3A4 (Homo sapiens), sequence (P08684 whole entry, looked up): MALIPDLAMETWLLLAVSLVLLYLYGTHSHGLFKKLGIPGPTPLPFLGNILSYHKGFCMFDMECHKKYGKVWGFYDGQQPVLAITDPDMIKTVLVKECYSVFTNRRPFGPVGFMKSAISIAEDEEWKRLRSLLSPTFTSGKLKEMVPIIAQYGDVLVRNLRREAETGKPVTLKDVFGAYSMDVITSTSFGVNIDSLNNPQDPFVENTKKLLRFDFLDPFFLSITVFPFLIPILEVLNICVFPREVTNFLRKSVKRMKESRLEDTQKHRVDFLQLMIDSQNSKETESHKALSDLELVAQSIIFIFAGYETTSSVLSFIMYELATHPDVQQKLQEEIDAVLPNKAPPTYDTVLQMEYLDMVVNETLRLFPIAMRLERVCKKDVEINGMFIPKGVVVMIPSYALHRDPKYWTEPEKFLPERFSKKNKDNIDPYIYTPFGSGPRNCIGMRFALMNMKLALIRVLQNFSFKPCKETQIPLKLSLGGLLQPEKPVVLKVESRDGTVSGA

AC50, active:
COc1ccccc1-c1cc(C(F)(F)F)nc(S(=O)(=O)CCCC(=O)NC(C)C)n1 12.6 µM, O=C(CSc1nc2ccccc2c(=O)n1NC(=O)c1ccccc1)c1ccc(Cl)cc1 14.1 µM, CCC(=O)Nc1cccc(-c2nnc(-c3cccc(NC(=O)CC)c3)o2)c1 14.1 µM, FC(F)(F)c1ccccc1-c1nc(NCc2cccnc2)c2ccccc2n1 2 µM, O=C(Nc1cccn(Cc2ccc(F)cc2)c1=O)NC1CCCCC1 15.8 µM, COc1cccc(-c2cc(C(=O)Nc3cccc(O)c3)no2)c1 10 µM, CC(C)N(C(=O)CSc1nc2ccccc2n1-c1ccccc1)C(C)C 7.94 µM, COc1ccc(-n2c(CNC(=O)c3cc(OC)c(OC)c(OC)c3)n[nH]c2=S)cc1 7.94 µM, c1cc(CSSCc2ccncc2)ccn1 2.51 µM, COC(=O)C1=C(C)N=C2SC(C)C(=O)N2C1/C=C/c1ccccc1 (stereo not given) 12.6 µM, CCCC[C@H]1C[C@@H]1[C@@H]1N(P(=O)(c2ccccc2)c2ccccc2)C[C@@](O)(c2ccccc2)CC12CC2 2 µM, CC(C)c1cccc2c([Si](C)(C)C)c3c(nc12)-c1cccc(=O)n1C3 25.1 µM, CCOC(=O)c1cc(CC)sc1NC(=O)c1cc(OCC)c(OCC)c(OCC)c1 22.4 µM, COc1ccccc1CNc1ccnc(-c2ccoc2)n1 2.51 µM, COc1cccc2c1OC[C@@H](CO)[C@H]2N(C)C(=O)Nc1ccc(Cl)cc1Cl 14.1 µM, CCCCC(C=O)NC(=O)C(CC(C)C)NC(=O)OCc1ccccc1 (stereo not given) 15.8 µM, O=C(CSCc1ccccc1Cl)NNC(=S)Nc1ccccc1 4.47 µM, O=C(Nc1cc(Sc2ccccn2)cc([N+](=O)[O-])c1)c1ccc(Cl)cc1 7.94 µM, C#CCCCO/N=C1/C[C@@H](O)[C@@H](O)[C@@H]2[C@@H]3C(=O)N(Cc4ccccc4)C(=O)[C@H]3CC[C@H]12 3.98 µM, Cc1ccc(OCC(=O)Nc2ccccc2N2CCOCC2)c(C)c1 14.1 µM, O=C1CCC(c2ccc(-n3ccnc3)cc2)=NN1 1.58 µM, Cc1cccc(N(CC(=O)NC2CCCC2)C(=O)c2cc3cc4cccc(C)c4nc3s2)c1C 4.47 µM, Cc1ccc(NC(=O)c2cc(Cl)nc3ccccc23)cc1 10 µM, Cc1ccc(NS(=O)(=O)c2ccccc2Cl)c2c1CC(C)(C)O2 0.708 µM, Cc1nc2cncnc2n(C2CC2)c1=O 15.8 µM, CCc1noc(C)c1C(=O)Nc1nc(-c2cc(C)ccc2C)c(C)s1 3.55 µM, Nc1nc(SCc2ccccc2[N+](=O)[O-])c2[nH]cnc2n1 3.16 µM, N#C/C(=C/c1cccc(C(F)(F)F)c1)c1nc(CCN2C(=O)c3ccccc3C2=O)cs1 5.01 µM, COc1ccccc1CCn1c(=O)c(-c2cc(F)cc(F)c2)nc2cncnc21 0.398 µM, C/C(=N/NS(=O)(=O)c1ccc(C)cc1)c1cccc(NC(=O)c2cccc(Cl)c2)c1 1.41 µM, Cc1cccc(C(=O)NC2CCN(C(=S)NCc3ccco3)CC2)c1 5.62 µM, Cc1ccc2c(CC(=O)OCc3cc(=O)n4c(n3)sc3ccccc34)coc2c1 7.94 µM, COc1ccc(CNc2ccnc(-c3cccnc3)n2)c(OC)c1 0.631 µM, CCn1c(SCC(=O)NC(=O)NCc2ccco2)nnc1-c1cccs1 1.26 µM, CCOc1cc(/C=C2/NC(=O)N(CC(=O)Nc3cccc(C)c3)C2=O)ccc1OC 1.78 µM, C=C(C)C1CC=C(C)/C(=N/NC(=O)c2ccc(NC(=O)c3cccc(C)c3)cc2)C1 (stereo not given) 12.6 µM, COc1ccc2[nH]cc(CCNc3ncnc4ccc(-c5ccccc5CN(C)C)cc34)c2c1 1.58 µM, Cn1c(CN2CCOCC2)nnc1SCc1ccccc1 10 µM, COC(=O)C/C=C\[C@@H](C)[C@@H](/C=N\O[C@@H](C)CN1CCCCc2nc(C)c(C)cc21)NS(=O)(=O)c1ccc(C)cc1 3.98 µM, Cc1cnc(CNc2ncncc2-c2c(C)noc2C)cn1 12.6 µM, COc1cccc(C(CC(=O)Nc2cccc3ccccc23)NC(=O)c2ccccc2)c1 (stereo not given) 2.24 µM

AC50, inactive:
O=C(OCc1cccc(F)c1)c1ccc2c(c1)-c1ccccc1C2=O, CC[C@](N)(CCC(=O)O)C(=O)O, CCCOc1ccc(CSC(CC(=O)O)C(=O)O)cc1 (stereo not given)

activity, negative = inhibition, inactive:
NC(=O)[C@@H]1CCCN1Cc1ccc2c(c1)OCO2 -37.8% [at 11.4 µM], Nc1ncnc2c1ncn2[C@H]1O[C@@H](C(=O)O)[C@@H](O)[C@H]1O 0.186% [at 11.4 µM], CC(C)[C@H](NC(=O)OC(C)(C)C)[C@@H](O)CC(=O)C(C)(C)C -11% [at 11.4 µM], CN(C)S(=O)(=O)c1ccc(C(=O)Nc2ccc(CN3CCCC3)cc2)cc1 24.6%, Nc1ccccc1S(N)(=O)=O 3.31% [at 25.6 µM], COc1ccc(-c2csc(N3C(=N)SCC3=O)n2)cc1 -23.4%, NC(=O)NC(=O)Nc1ccccc1Cl -6.66%, COC(=O)N1CCC2(CCN(C(=O)Nc3ccccc3)CC2)CC1 18.1%, Cc1nn(C)c(C(=O)NNC(=S)Nc2ccc(Cl)cc2)c1[N+](=O)[O-] -8.67% [at 2.29 µM], Cc1[nH]c(N)nc(=S)c1CCC(=O)O -2.07% [at 11.4 µM], Cn1c(N)nc2c(nc(OCc3ccccc3)n2[C@@H]2O[C@H](CO)[C@@H](O)[C@@H]2O)c1=O -4.84% [at 11.4 µM], O=c1[nH]ncc2c3ccccc3n(Cc3ccccc3)c12 -5.96%, CNc1nc(Cl)nc(NC(C)(C)C)n1 -12%, O=C(CSc1nc2ccccc2s1)c1sc2sc3ccccc3[n+]2c1O -12.2% [at 11.4 µM], CCOC(=O)c1ccc(NC(=O)C2(c3ccc(OC)cc3)CCOCC2)cc1 -2.41% [at 2.29 µM], CC(C)CC(=O)N1CCC(N2CCN(c3ccccc3)CC2)CC1 6.02% [at 2.29 µM], Cc1ccc([C@@]2(C)CC/C(=N/N=C3\CC[C@](C)(c4ccc(C)c(C)c4)c4cc(C)c(C)cc43)c3cc(C)c(C)cc32)cc1C -0.566% [at 11.4 µM], Nc1nc2c(c(=O)[nH]1)CN(CCCN1CCOCC1)CN2 -5.39% [at 11.4 µM], O=C(O)/C=C\C(=O)Nc1ncn[nH]1 -3.91% [at 11.4 µM], O=C(c1cccs1)n1nc(-c2ccc(Cl)cc2)nc1NCc1ccco1 -4.78% [at 2.29 µM], Cn1sc(NC(=O)c2ccccc2)nc1=O 0.56%, O=C(/C=C/c1ccc(Br)cc1)NC1CCCCCC1 -12.6% [at 11.4 µM], CCN(CC)CC#CCC(C)(c1ccccc1)c1ccccc1 -27.1% [at 2.29 µM], CCCCCC(=O)Nc1cc2[nH]c(=O)cc(COC)c2cc1C -15.2%, CCCCc1[nH]c(=O)c(C#N)c2c1CCCC2 5.05%, CCNc1ncc2nc(C)c(=O)n(C)c2n1 -19.3%, CC(/C=N\NC(=O)Cn1c(C)nc2ccccc21)=C\c1ccccc1 1.66%, O=C(O)/C(Cc1ccc([N+](=O)[O-])cc1)=N/O -11.6% [at 11.4 µM], Cc1nc(SCC(=O)c2ccc(F)cc2)c([N+](=O)[O-])[nH]1 5.95% [at 2.29 µM], CSc1ccc(NC(=O)NCCN2CCc3ccccc3C2)cc1 -27.6%, OC[C@@H](O)COc1cccc2ccccc12 -23%, COc1cccc(NC(=O)COC(=O)c2nc3nccc(C)n3n2)c1 -9.81%, Cc1nn2c3c(cnc2c1-c1ccccc1)C(=O)CC(c1ccccc1)C3 (stereo not given) -7.16%, CC(C)(C)c1ccc(OC(=O)Nc2ccc(O)c(C(=O)O)c2)cc1 -11.3% [at 11.4 µM], CCn1c(O)c(/C=C2\C=Nc3ccccc32)sc1=Nc1ccc(C)cc1 -3.41% [at 2.29 µM], CCOc1ccccc1Nc1ccc(N)cc1S(=O)(=O)O -9.59% [at 11.4 µM], O=C(CCC(=O)Nc1ccccc1)NNC(=O)c1cccs1 9.11% [at 2.29 µM], CCOC(=O)c1c(-c2ccc(C)cc2)csc1NC(=O)C1CC=CCC1C(=O)O (stereo not given) -2.99% [at 2.29 µM], CC1CCCC(C)N1CCNC(=O)Cn1nc(-c2ccccc2)ccc1=O (stereo not given) -23.7%, CC[C@H](C)[C@@H]1O[C@]2(CC[C@@H]1C)C[C@H]1C[C@H](CC=C(C)[C@@H](O[C@@H]3C[C@H](OC)[C@H](O[C@@H]4C[C@H](OC)[C@H](O)[C@H](C)O4)[C@H](C)O3)[C@@H](C)C=CC=C3CO[C@@H]4[C@@H](O)C(C)=C[C@@H](C(=O)O1)[C@]34O)O2 -24.7% [at 25.6 µM], O=c1nc(N2CCOCC2)ccn1-c1nc(-c2ccccc2)oc1-c1ccccc1 -11.6%, C/C(=N\OC(=O)c1cccc(C)c1)c1sc(-c2ccccc2)nc1C -24.5%, O=C(NCc1ccccc1)c1cccc(COc2cccc(Cl)c2)c1 -29.3% [at 11.4 µM], Cc1cccc(-n2c(=O)c3c(n4cnnc24)-c2ccccc2CC32CCCCC2)c1 -17.5% [at 2.29 µM], COCCCN=CC1=C(O)CC(C)(C)CC1=O 3.18%, C[C@](N)(C(=O)O)c1ccc(-c2nn[nH]n2)cc1 -6.26%, CCOC(=O)c1ccc(NC(=O)Nc2ccc3c4c(cccc24)C(=O)N3CC)cc1 -0.607%, CC(C)Oc1ccc(CSC(=N)N)cc1 -3.82%, O=C(Nc1ccccc1)N1CCC2(CCNCC2)CC1 28.2%, NCC(=O)Nc1ccc(Cl)cc1C(=O)c1ccc[nH]1 -21.6% [at 11.4 µM], NS(=O)(=O)c1cccc2c1c([N+](=O)[O-])cc1[nH]c(=O)c(=O)[nH]c12 -7.86%
